# PKM2 inh = blocks activity of human pyruvate kinase M2; P14618; purified PKM2, ATP generation, Kinase-Glo luminescence; Potency, µM (top dose mostly 57.5 µM), inactives show at the highest dose activity change, negative = inhibition, hits mostly inhibitors; 260,000 tested, 0.058% active; active = well fitted inhibition curve with a large enough effect; also: nearly all actives have a fitted effect of over 60% in size
#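 Coupled luciferase luminescence (Kinase-Glo) detects ATP generated from 0.1 mM ADP and 0.5 mM PEP in imidazole buffer pH 7.2 with KCl, MgCl2; 1 h at room temperature. Enzyme at intermediate activity; normalized to uninhibited and no-enzyme controls.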
# Starred values were filed as active, the others as inactive. This excerpt belongs to a sample that is enriched for hits. Potency is read from the fitted curve at half-maximal effect.
SMILES,PKM2 inh
O=C1NC(=O)C(=Cc2ccc(SC3CCCCC3)o2)C(=O)N1,44.6%
O=C(Nc1cccnc1)C1CCN(S(=O)(=O)c2cccs2)CC1,38.4%
CN(C)C(=O)Oc1ccc(OCc2nc3ccccc3[nH]2)cc1,11.2µM*
NP(=O)(OCCCc1ccccc1)Oc1ccccc1Cl (centres undefined),7.0%
CN(C)C(=S)SSC(=S)N(C)C,14.1µM*
CCn1ccnc1CN1CCCC(C(=O)c2cc(C)c(OC)c(C)c2)C1 (centres undefined),30.7%
CC(=O)Nc1ccc(N(C(=O)Cn2nnc3ccccc32)C(C(=O)NC2CCCC2)c2ccc(O)c(O)c2)cc1 (centres undefined),44.1%
Cc1ccccc1N(CC(=O)NC1CCCC1)C(=O)c1csnn1,58.4%
Nn1c(COc2ccc(Cl)cc2)n[nH]c1=S,78.6%
CSc1nc2ccccc2n1C(=O)Oc1ccccc1,31.9%
